# This is part of a sample that, as a whole, favours compounds with a hit. Of some 83,000 tested, about 20% had one in any assay.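 Step 1: grow cells in 96-well plates. Step 2: add test compound at a single concentration. Step 3: incubate 48 h. Step 4: record percent growth.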 Values without a mark were called inactive. Active and inactive are the calls of the source. The calls were made as follows: active = growth percent below 10; inactive = the rest.
# How the values were obtained:
# Assay in all cases: NCI-60 one-dose screen, 48 h (100 = growth as untreated, 0 = no growth, -100 = all killed)
# NCI-H460 lung = conditions: 10 µM unless noted
# K-562 leukemia = conditions: 10 µM unless noted
# MALME-3M melanoma = conditions: 10 µM unless noted
# RXF 393 renal = conditions: 10 µM unless noted
# SF-295 CNS = conditions: 10 µM unless noted
# UACC-257 melanoma = conditions: 10 µM unless noted
# SNB-75 CNS = conditions: 10 µM unless noted
# U251 CNS = conditions: 10 µM unless noted
# SK-MEL-5 melanoma = conditions: 10 µM unless noted
# SK-MEL-2 melanoma = conditions: 10 µM unless noted
# SN12C renal = conditions: 10 µM unless noted
# UO-31 renal = conditions: 10 µM unless noted
# HL-60(TB) leukemia = conditions: 10 µM unless noted
# MOLT-4 leukemia = conditions: 10 µM
# RPMI-8226 leukemia = conditions: 10 µM unless noted
# IGROV1 ovarian = conditions: 10 µM
# BT-549 breast = conditions: 10 µM
# HCT-116 colon = conditions: 10 µM unless noted
# HCC-2998 colon = conditions: 10 µM unless noted
# SR leukemia = conditions: 10 µM
SMILES,growth (NCI-H460 lung),growth (K-562 leukemia),growth (MALME-3M melanoma),growth (RXF 393 renal),growth (SF-295 CNS),growth (UACC-257 melanoma),growth (SNB-75 CNS),growth (U251 CNS),growth (SK-MEL-5 melanoma),growth (SK-MEL-2 melanoma),growth (SN12C renal),growth (UO-31 renal),growth (HL-60(TB) leukemia),growth (MOLT-4 leukemia),growth (RPMI-8226 leukemia),growth (IGROV1 ovarian),growth (BT-549 breast),growth (HCT-116 colon),growth (HCC-2998 colon),growth (SR leukemia)
CC[C@]12C=CCN3CC[C@@]4(c5ccc(OC)cc5N(C)[C@H]4[C@@](O)(C(=O)OC)[C@@H]1OC(=O)CCCN1CCN(CCCC(=O)O[C@@H]4[C@]5(CC)C=CCN6CC[C@@]7(c8ccc(OC)cc8N(C)[C@H]7[C@@]4(O)C(=O)OC)[C@@H]65)CC1)[C@@H]32,-80.3% (active),-62% (active),-90.7% (active),-88.5% (active),-85.9% (active),-87.6% (active),-94.3% (active),-83.7% (active),-95.9% (active),-75.7% (active),-81.4% (active),-88.8% (active),-66.6% (active),-62.9% (active),-55.2% (active),-76.6% (active),-88.3% (active),-84% (active),-86.6% (active),–
N#[N+]c1nc2nc(N)[nH]c(=O)c2[nH]1,101%,101%,107%,111%,101%,88.8%,92%,91.5%,92.5%,101%,99.9%,72%,100%,103%,97%,107%,–,–,104%,94.2%
C/C(=N/OC(=O)N(C)C)c1ccc(Cl)cc1Cl,104%,106%,97.6%,112%,98.6%,101%,79.2%,–,103%,88.8%,96.8%,80.8%,93.7%,90%,103%,104%,97%,99.1%,102%,87.2%
O=C1CSC(c2c(Cl)cccc2Cl)N1c1nc(Cl)cc(=O)[nH]1 (configuration not stated),–,–,–,–,–,–,–,–,–,–,–,–,161%,–,–,–,–,–,–,–

# Source: PubChem BioAssay (NCI)
